ERp5 block: inhibitors of ERp5-driven insulin aggregation, primary screen, biochemical, turbidity, absorbance 650 nm, single point; Protein disulfide-isomerase A6 (Homo sapiens), Q15084; 90 min; inhibition, % at 9.99 µM; hit rate 0.05% among 350,000; AID 651711, 2012;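 active = mean replicate inhibition above about 25%, with every replicate also reaching it, limit read from the data, passing the limit was not always enough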
Rtt109 Vps75: inhibitors of C. albicans Rtt109/Vps75 HAT, primary screen, biochemical, ThioGlo CoA-SH fluorescence, plate reader; hit rate 0.16% among 330,000; inhibition, % at 34.9 µM; purified Rtt109/Vps75, 4 h; AID 540336, 2011; Histone acetyltransferase RTT109 (Candida albicans (strain SC5314 / ATCC MYA-2876)), …;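 active = inhibition of at least 50% in every replicate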
DENV2 CPE: inhibitors of DENV2 cytopathic effect, primary screen, cell-based, plate reader, single concentration; DENV2-infected cells, cytopathic effect rescue; CPE inhibition, % at 9.99 µM; hit rate 1.7% among 350,000; in the data active = CPE inhibition above about 20%, passing the limit was not always enough; tested in BHK-21 cells;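 also: 0% = median of neutral control wells and 100% = median of positive control wells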
PDI turbidity: inhibitors of human PDI, primary screen, biochemical, turbidity, single point, plate reader; inhibition, % at 10 µM; AID 588391, 2011; PDI insulin aggregation turbidity, A650, 90 min; Protein disulfide-isomerase (Homo sapiens), P07237; hit rate 0.052% among 350,000;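 active = mean inhibition across replicates of 30% or more, whatever share of single replicates reach that level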
SIRT5 inh: SIRT5 desuccinylase inhibitors, primary screen, biochemical, fluorescence imaging, single point, set 5; NAD-dependent protein deacylase sirtuin-5, mitochondrial (Homo sapiens), Q9NXA8; hit rate 1.1% among 330,000; Purified SirT5, succinyl-peptide AMC, trypsin-coupled fluorescence; inhibition, % at 15 µM; in the data active = inhibition above about 15%
Target sequence (Q9NXA8 whole entry, looked up): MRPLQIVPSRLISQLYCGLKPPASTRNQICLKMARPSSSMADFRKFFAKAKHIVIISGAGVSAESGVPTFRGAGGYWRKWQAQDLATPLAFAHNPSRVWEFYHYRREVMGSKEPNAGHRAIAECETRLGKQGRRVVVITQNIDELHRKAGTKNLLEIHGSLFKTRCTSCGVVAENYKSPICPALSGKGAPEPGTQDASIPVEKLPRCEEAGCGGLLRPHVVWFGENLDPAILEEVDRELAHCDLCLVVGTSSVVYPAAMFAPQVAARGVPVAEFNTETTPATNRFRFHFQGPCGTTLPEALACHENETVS
An asterisk follows results filed as active; u = inconclusive; x = no result given; ! = not active in a repeat. Sampled rows, rich in hits. Any-hit rate of the full collection: about 2.3%.

SMILES	ERp5 block	Rtt109 Vps75	DENV2 CPE	PDI turbidity	SIRT5 inh
O=C(NCc1ccncc1)C(=O)NCC(c1ccco1)N1CCN(c2ccc(F)cc2)CC1 (stereo not given)	x	53*	x	-30	x
CCCc1cn(CC[C@H]2CC[C@H](NS(=O)(=O)c3ccccc3Cl)[C@@H](CO)O2)nn1	3	x	4	x	4
O=C(CC1CC1)N1CC2(C1)[C@@H](c1ccccc1)[C@@H](CO)N2Cc1cccc(F)c1	5	x	1	x	19*
Cn1cccc1C(=O)OCC(=O)NC(=O)c1ccc(Cl)cc1	-3	-10	26*	-6	-3
Cc1cc(C)c(OCCOCCN(C)C)c(Br)c1	0	1	-5	-5	-3
C[C@@H]1CN([C@@H](C)CO)S(=O)(=O)c2ccc(C#CC3CC3)cc2O[C@@H]1CN(C)C(=O)c1cccc(F)c1	-5	x	-4	x	23*
C[C@H]1CN([C@@H](C)CO)C(=O)c2cccc(NS(C)(=O)=O)c2O[C@@H]1CN(C)Cc1ccc(C(F)(F)F)cc1	3	x	-10	x	6
Cc1ccc(-c2ccc([C@H]3[C@@H](CO)N4CCCCN(S(=O)(=O)c5cccc(C)c5)C[C@H]34)cc2)cc1	-6	x	-5	x	19*
CO[C@H]1CN(C)C(=O)c2cc(NC(=O)Nc3ccccc3Cl)ccc2OC[C@@H](C)NC[C@@H]1C	-14	x	31*	x	6
N#Cc1cccc(-c2ccc3c(c2)[C@@H]2[C@@H](CCN2Cc2ccncc2)[C@@H](CO)N3)c1	0	x	-9	x	1
C[C@H](CO)N1C[C@H](C)[C@@H](CN(C)C(=O)Nc2ccc3c(c2)OCO3)Oc2ccc(NC(=O)Cn3cnnn3)cc2CC1=O	-4	x	24*	x	-2
Cn1cnc2c(N/N=C/c3cccs3)ncnc21	4	6	-1	3	15*
C/C=C/c1cnc2c(c1)C(=O)N([C@@H](C)CO)C[C@H](C)[C@@H](CN(C)C(=O)Nc1ccc(C(F)(F)F)cc1)O2	14	x	-6	x	0
O=C(Cc1ccccc1)N1CC(=O)N2[C@H](CO)[C@@H](c3ccc(-c4cccc(F)c4)cc3)[C@@H]2C1	2	x	16	x	1
O=C(NCC[C@@H]1CC[C@@H](NC(=O)C2CCCC2)[C@@H](CO)O1)c1cc(Cl)cc(Cl)c1	-4	x	21*	x	0
Cc1ccc(-c2cnc3c(c2)C(=O)N([C@H](C)CO)C[C@@H](C)[C@@H](CN(C)C(=O)c2ccccc2)O3)cc1	6	x	68*	x	-1
COc1cccc(NC(=O)CN(C)CC(=O)NCc2ccco2)c1	-18	3	-1	-13	17*
Cc1cccc(-c2ccc([C@H]3[C@@H](CO)N4CCCCN(C(=O)c5cccnc5)C[C@H]34)cc2)c1	-1	x	-12	x	-4
CO[C@@H]1CN(C)C(=O)c2ccc(NC(=O)C3CCC3)cc2OC[C@H](C)NC[C@@H]1C	1	x	34*	x	-4
CCCC(=O)Nc1ccc2c(c1)OC[C@@H](C)NC[C@H](C)[C@@H](OC)CN(C)C2=O	0	x	12	x	-4
CC(C)NC(=O)N(C)C[C@H]1OCCCC[C@H](C)Oc2ccc(NC(=O)c3ccncc3)cc2C(=O)N([C@H](C)CO)C[C@@H]1C	1	x	-1	x	3
CO[C@@H](C(=O)N(C)C[C@@H]1OCc2ccccc2-c2c(n(C)c3ccccc23)C(=O)N([C@H](C)CO)C[C@@H]1C)c1ccccc1	-8	x	6	x	-3
C[C@@H]1CN([C@H](C)CO)S(=O)(=O)c2ccc(C3=CCCCC3)cc2O[C@H]1CN(C)C(=O)C1CCOCC1	2	x	-6	x	-5
Cc1ccccc1Nc1nnc(SCC2CCCCO2)s1 (stereo not given)	1	51*	-1	-17	-2
COCC#Cc1ccc2c(c1)O[C@@H](CN(C)C(=O)c1ccccc1F)[C@@H](C)CN([C@H](C)CO)S2(=O)=O	3	x	u	x	4
SMILES	ERp5 block	Rtt109 Vps75	DENV2 CPE	PDI turbidity	SIRT5 inh
COc1cc(OC)cc(C(=O)NCc2ccc3c(c2)OCO3)c1	2	-2	29*	-27	-10
COc1ccc(S(=O)(=O)N2CCOCC2)cc1NC(=O)c1cccc2c(=O)c(C)c(-c3ccccc3)oc12	8	-24	-3	-1	27*
CCCCCCn1c(N(CC)CC)nc2c1c(=O)[nH]c(=O)n2C	x	25	x	-4	x
C[C@@H]1CN([C@@H](C)CO)C(=O)c2cc(C#CC3CCCCC3)cnc2O[C@H]1CN(C)S(=O)(=O)c1cccc(F)c1	1	x	1	x	22*
Cc1cc(C)nc(N2CCC(C(=O)NCCc3ccc(F)cc3)CC2)n1	1	-9	x	7	-2
C[C@H](CO)N1C[C@H](C)[C@@H](CN(C)Cc2ccc(F)cc2)Oc2ncc(C#CCN(C)C)cc2C1=O	-4	x	21*	x	-2
CN1c2ccc(-c3ccc(F)cc3)cc2[C@@H]2[C@@H](CCN2C(=O)c2ccncc2)[C@@H]1CO	-5	x	-4	x	19*
CCCNC(=O)N1[C@@H]2CN(C(=O)c3cccnc3)c3ccccc3[C@@H]2[C@@H]1CO	-1	x	18	x	-1
Cc1ccc(CNC(=O)CSc2nc3ccccc3c(=O)n2CC2CCCO2)cc1 (stereo not given)	-5	4	-5	5	-5
OC(CNCC1CCCO1)COc1ccc(OCC(O)CNCC2CCCO2)cc1 (stereo not given)	x	-5	x	-3	x
CCOC(=O)C1=C(C)NC(=S)N(C(C)=O)C1c1ccc(Cl)cc1 (stereo not given)	x	63*	x	1	x
Cc1cccc(-c2ccc([C@H]3[C@H](CO)N4CCCCN(C(=O)c5ccncc5)C[C@@H]34)cc2)c1	x	x	-4	x	x
CCOC(=O)N1CCC(NC(=O)Cn2nc(-c3ccccc3)ccc2=O)CC1	0	x	-3	6	18*
COc1ccc2c3c([nH]c2c1)[C@@H](CO)N(C(=O)c1ccccn1)CC31CN(C(=O)C2CCCC2)C1	1	x	24*	x	4
C[C@@H]1CN([C@@H](C)CO)C(=O)c2cc(NS(C)(=O)=O)ccc2O[C@@H](C)CCCCO[C@@H]1CN(C)C	12	x	u	x	25*
CC(C)NC(=O)N(C)C[C@@H]1Oc2cc(C#C[C@@H](C)O)ccc2S(=O)(=O)N([C@H](C)CO)C[C@H]1C	-2	x	0	x	-3
COc1ccc(NC(=O)N(C)C[C@@H]2Oc3ccc(NC(=O)C4CC4)cc3CC(=O)N([C@H](C)CO)C[C@H]2C)cc1	-3	x	3	x	-2
C[C@@H]1CN([C@H](C)CO)C(=O)c2cc(NS(C)(=O)=O)ccc2O[C@@H](C)CCCCO[C@H]1CN(C)Cc1ccc(C(=O)O)cc1	-3	x	8	x	-4
CCCC#Cc1ccc2c(c1)O[C@H](CN(C)Cc1cccnc1)[C@H](C)CN([C@@H](C)CO)S2(=O)=O	5	x	-11	x	1
